Hits are enriched below; roughly 3.2% of the tested compounds scored in any of these assays.
AMA1-RON2 inh = qHTS for Inhibitors of AMA1-RON; Towards Development of Antimalarial Drug Lead: Primary Screen | AlphaScreen AMA1-biotinylated RON2 peptide binding | Potency, µM (highest dose often 58.2 µM), usual class: inhibitors | 0.2% of 360,000 active; note: nearly all actives have a fitted effect of over 45% in size
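AMA1 (3D7) with his tag at 25 nM final met compounds first, then biotinylated RON2 peptide at 25 nM; detection used donor plus acceptor beads, 10 µg/mL apiece, read by AlphaScreen after 30 min at room temperature.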
AmpC inh detg = qHTS Inhibitors of AmpC Beta-Lactamase (assay with detergent). AID 485294, 2010. 0.041% of 370,000 active. AmpC hydrolysis of nitrocefin, absorbance 480 nm, 0.01% Triton. Potency, µM (doses to about 114 µM), hits mostly inhibitors. P00811; note: nearly all actives have a fitted effect of over 25% in size
Target sequence (P00811 whole entry, looked up): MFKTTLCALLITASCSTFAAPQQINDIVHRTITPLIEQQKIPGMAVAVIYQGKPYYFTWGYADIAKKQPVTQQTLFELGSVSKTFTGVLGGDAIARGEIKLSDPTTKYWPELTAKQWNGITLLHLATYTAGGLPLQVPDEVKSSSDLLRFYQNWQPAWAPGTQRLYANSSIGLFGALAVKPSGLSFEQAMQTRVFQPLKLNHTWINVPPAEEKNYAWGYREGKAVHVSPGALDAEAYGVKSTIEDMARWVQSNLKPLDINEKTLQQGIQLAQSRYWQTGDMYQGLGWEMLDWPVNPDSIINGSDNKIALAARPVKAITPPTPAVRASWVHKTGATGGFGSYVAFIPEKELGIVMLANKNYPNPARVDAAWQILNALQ
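AmpC (5.3 nM in the dispensed reagent) in 20 mM phosphate pH 7.0 with 0.01% (detergent screen) or 0.0001% Triton X-100 was preincubated with compounds for 15 min at room temperature. Nitrocefin was then added from an 800 uM solution, and hydrolysis was followed at 480 nm.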
RE007 growth inh = qHTS Assay for Inhibitors of the HIV-1 protein Vpr | 0.21% of 360,000 active | S. pombe RE007 Vpr strain, BacTiter-Glo ATP luminescence, 24 h | Potency, µM (doses to about 92.2 µM), actives largely listed as inhibitors | AID 651644, 2012; active = well fitted falling curve with a large enough effect; inconclusive = small, poorly fitted or top-dose-only effect; inactive = no such curve, though single readings can be large or run the other way; note: nearly all actives have a fitted effect of over 50% in size
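Fission yeast RE007 carrying one integrated HIV-1 vpr copy, seeded at OD 0.01 in PMG+AL medium with 23 nL pinned compound. Grown 24 h at 30 degrees; viability read by BacTiter-Glo luminescence after 5 min.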
AmpC no deterg = qHTS Inhibitors of AmpC Beta-Lactamase (assay without detergent); P00811; AmpC nitrocefin hydrolysis, absorbance 480 nm, 0.0001% Triton; Potency, µM (top dose mostly 57.1 µM), actives largely listed as inhibitors; 0.52% of 330,000 active; AID 485341, 2010; note: nearly all actives have a fitted effect of over 20% in size
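20 mM phosphate pH 7.0 + 0.01% (detergent screen) or 0.0001% Triton X-100; 5.3 nM AmpC reagent; cpd preinc 15 min RT; nitrocefin (800 uM stock) to start; A480 q20 s × 4 min; Activity was normalised to no-enzyme and no-compound control wells.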
Sm TGR inh = qHTS Assay for the Inhibitors of Schistosoma Mansoni Peroxiredoxins; AID 485364, 2010; Potency, µM (top dose mostly 114 µM), most hits filed as inhibitors; purified TGR, DTNB reduction, TNB absorbance 405 nm; 3% of 360,000 active; note: nearly all actives have a fitted effect of over 60% in size
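First, TGR (20 nM dispensed) and NADPH were mixed with compound. Second, a 15 min room-temperature incubation followed. Third, further NADPH and then DTNB were added to start the reaction. Finally, TNB absorbance was monitored kinetically.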
A number is an active result; 0 = inactive; ? = inconclusive; - = no result given; [ ] = another dose, or the depositor's remark. Unless noted, calls come from the whole dose curve; as a rule, active = well fitted curve in the direction sought with a large enough effect; inconclusive = small, poorly fitted or top-dose-only effect, or another doubt; inactive = no such curve, though single readings can be large; an effect the other way counts as inactive or inconclusive.

SMILES	AMA1-RON2 inh	AmpC inh detg	RE007 growth inh	AmpC no deterg	Sm TGR inh
CC(C)Cc1ccc(C(C)C(=O)Nc2ccccc2O)cc1 (stereo unspecified)	0	0	0	4µM	0
CCCNS(=O)(=O)c1ccc(CCC(=O)Nc2ccc3c(c2)OCO3)cc1	0	0	0	0	0
O=C1CN(CC(=O)N2CCOCC2)c2ccccc2O1	-	0	-	0	20µM
Cc1[nH][nH]c(=O)c1C(c1ccc(-c2ccc(C(=O)O)cc2)o1)c1c(C)[nH][nH]c1=O	0	0	0	0	16µM
N#Cc1nc(COc2ccccc2)oc1NCCN1CCOCC1	0	?	0	0	0
CCOc1ccc(S(=O)(=O)N/N=C(\C)Cc2ccc(OC)cc2)cc1	0	0	0	0	32µM
O=C1C(=C2CCCCC2)SC(=S)N1Cc1ccco1	0	?	0	?	20µM
S=C1NC2=C(CCC/C2=C\c2ccccc2)C(c2ccccc2)N1 (stereo unspecified)	0	0	0	11µM	0
COc1ccc(OCCOc2cccc(C=C3C(=O)NC(=O)NC3=O)c2)cc1	-	0	-	0	11µM
CCn1c2ccccc2c2cc(NC(=O)COC(=O)c3ccccc3F)ccc21	0	0	0	0	?
COCCn1nnnc1C(c1cc2cc(C)cc(C)c2[nH]c1=O)N1CCN(c2ccccc2F)CC1 (stereo unspecified)	0	0	0	0	40µM
CCc1ccccc1NS(=O)(=O)c1ccc(-c2coc(C)n2)cc1	-	0	-	-	0
O=C(CCl)Nc1ccc(S(=O)(=O)Nc2nccs2)cc1	0	0	0	0	20µM
N#Cc1c(NC(=O)/C=C/c2ccco2)sc2c1CCCC2	0	0	0	0	20µM
O=C1NC(=O)N(Cc2cccs2)C(=O)/C1=C/c1ccc(N2CCOCC2)cc1	0	0	0	0	?
Cc1ccc2c(c1)c(C)cc[n+]2Cc1ccccc1	0	0	0	0	0
Cc1nc2ccccc2n1/N=C/c1ccc([N+](=O)[O-])s1	0	0	?	0	0
COc1ccc(OCC(=O)Nc2cc(-c3ccccc3F)nn2-c2ccccc2)cc1	-	0	-	-	0
C#CCNC(=O)C1=C[C@@H](c2ccc(Br)cc2)C[C@@H](OCc2ccc(CO)cc2)O1	0	0	0	0	45µM
CC(C(=O)NCc1ccccc1)n1ccc2cc(S(=O)(=O)N3CCCC3)ccc21 (stereo unspecified)	-	0	-	-	0
O=c1oc2ccccc2c2c1C1O[C@](c3ccsc3)(Cc3ccccc31)O2	-	0[22.9 µM]	-	4.5µM	11µM
COc1ccc(/C=C/C(=O)NC(=S)Nc2ccc(S(=O)(=O)Nc3cc(C)on3)cc2)cc1	0	0	0	0	0
CC(=O)N(CCC(c1ccco1)C(C)C)Cc1ccc(Cl)cc1 (stereo unspecified)	0	0	0	0	20µM
CN(C)c1ccc(Nc2nc(N)c3ccccc3n2)cc1	?	0	25µM	0	?
Cc1ccc2[nH]c3c(c2c1)CN(C(=O)CN1CC(C)OC(C)C1)CC3 (stereo unspecified)	0	0	0	0	40µM
SMILES	AMA1-RON2 inh	AmpC inh detg	RE007 growth inh	AmpC no deterg	Sm TGR inh
CCN(CC(=O)Nc1ccc(NC(C)=O)cc1)C(=O)/C=C/c1ccccc1	0	?	0	0	0
COc1ccc(CC(=O)Nc2ccc(OC)nc2)cc1	0	0	0	0	0
O=[N+]([O-])c1cc(C=Nc2ccc3ccccc3c2)ccc1Br	?	0	0	0	45µM
Cc1ccc(-n2ncc(C(=O)NCCN3CCc4ccccc4C3)c2C2CCN(C(=O)OC(C)(C)C)CC2)cc1	-	0	-	-	0
O=C1CN(CC(=O)N2CCCCC2)c2ccccc2O1	0	0	?	0	11µM
CSc1ccc(CCNC(=O)C2=C(C)C(=O)OC23CCCCC3)cc1	-	0	-	-	0
CCOC(=O)COc1ccc2nsnc2c1Cl	0	0	0	0	0
O=[N+]([O-])c1ccc(C(O)CN=Cc2ccc(O)cc2O)cc1 (stereo unspecified)	0	0	0	13µM	-
O=S(=O)(c1ccccc1)c1nc(-c2ccco2)oc1Nc1ccccc1	0	0	0	0	0
CC[n+]1ccc(C[n+]2ccccc2)c2ccccc21	0[11.6 µM]	32µM	0	?	0
